3T3 cytotox: kills NIH 3T3 cells. NIH 3T3 viability, CellTiter-Glo ATP luminescence, 48-72 h. 94,000 tested, 4.3% active. Potency, µM (highest dose often 96.7 µM), for inactives: at the top dose activity change, negative = cytotoxicity, usual class: inhibitors; also: nearly all actives have a fitted effect of over 55% in size
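ATP-dependent luminescence (CellTiter-Glo) served as the viability signal for NIH 3T3 cells treated with compound for 48 or 72 hr at 37 °C.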
Luciferase inh: Photinus pyralis luciferase inhibition; 76,000 tested, 2.5% active; P08659; Potency, µM (top dose mostly 115 µM), most hits filed as inhibitors; purified P. pyralis luciferase, luminescence, biochemical; also: nearly all actives have a fitted effect of over 65% in size
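Purified P. pyralis luciferase (10nM final) in 50mM Tris acetate pH 7.5, 10mM Mg acetate, 0.01% Tween-20, 0.05% BSA with 10uM D-luciferin and 10uM ATP. Compounds titrated qHTS. Luminescence imaged on CCD.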
GPT2 inhibitor: blocks human glutamate pyruvate transaminase 2; AID 1671188; 100,000 tested, 0.25% active; Potency, µM (top dose mostly 57.7 µM), for inactives: at the highest dose activity change, negative = inhibition, usual class: inhibitors; Recombinant GPT2, coupled pyruvate oxidase/HRP Amplex Red fluorescence; also: nearly all actives have a fitted effect of over 60% in size
Target sequence (Q8TD30 whole entry, looked up): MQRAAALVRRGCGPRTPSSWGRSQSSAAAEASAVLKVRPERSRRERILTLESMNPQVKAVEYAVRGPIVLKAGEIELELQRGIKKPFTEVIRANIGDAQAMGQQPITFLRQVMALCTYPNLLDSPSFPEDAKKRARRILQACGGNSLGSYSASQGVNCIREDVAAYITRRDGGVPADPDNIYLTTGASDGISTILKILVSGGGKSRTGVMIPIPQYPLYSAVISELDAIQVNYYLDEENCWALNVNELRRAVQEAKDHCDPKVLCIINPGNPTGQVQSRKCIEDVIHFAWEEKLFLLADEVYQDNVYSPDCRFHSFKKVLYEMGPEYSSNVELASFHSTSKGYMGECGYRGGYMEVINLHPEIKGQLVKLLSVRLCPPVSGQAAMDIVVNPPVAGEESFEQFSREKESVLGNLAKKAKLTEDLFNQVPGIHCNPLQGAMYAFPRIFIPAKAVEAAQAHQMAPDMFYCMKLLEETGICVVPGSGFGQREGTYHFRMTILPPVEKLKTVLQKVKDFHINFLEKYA
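Fluorescence read-out: pyruvate from GPT2 turnover coupled to pyruvate oxidase, HRP and Amplex Red (0.2mM ThPP, 0.2U/mL PO and HRP, 50uM Amplex final). Substrates 250uM a-KG, 2mM L-alanine; enzyme 10ng/uL; 30 min RT.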
HEK cytotox: HEK 293 cell cytotoxicity | 94,000 tested, 6.6% active | AID 1345083 | Potency, µM (top dose mostly 115 µM), without a hit: at the top dose activity change, negative = cytotoxicity, hits mostly inhibitors | HEK 293 viability, ATP luminescence (CellTiter-Glo), 48-72 h; also: nearly all actives have a fitted effect of over 60% in size
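Pintool-delivered compounds were incubated with HEK 293 cells (250 cells/well) at 37 degree Celsius for 48 or 72 hr. ATP-dependent luminescence (CellTiter-Glo) then reported remaining viable cells.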
NPR1 antag: human Npr1 receptor antagonism; 76,000 tested, 1.6% active; AID 1347048; HEK293 hNpr1 GloSensor cGMP, ANP-stimulated luminescence; P16066; Potency, µM (top dose mostly 46.3 µM), for inactives: at the top dose activity change, negative = inhibition, hits mostly inhibitors; calls by dose curve; also: nearly all actives have a fitted effect of over 60% in size
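Compound pre-incubated 30 min at room temperature on GloSensor-loaded HEK293 cells stably carrying hNpr1 and the pGS-40F cGMP biosensor. Stimulation uses hNppA at 0.1 nM final; luminescence is taken at baseline and 20 min post-agonist.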
The depositor's hits bear a star; i = inactive; ? = inconclusive; . = no result shown; [ ] = remark or other dose. Sampled rows, rich in hits. Any-hit rate of the full collection: about 10%. Unless noted, calls follow the shape of the dose curve; as a rule, active = well fitted curve in the direction sought with a large enough effect; inconclusive = small, poorly fitted or top-dose-only effect, or another doubt; inactive = no such curve, though single readings can be large; an effect the other way counts as inactive or inconclusive. % is scaled to controls: 0 for no effect and ±100 for the full control effect; potency is read from the fitted curve at half-maximal effect.

SMILES | 3T3 cytotox | Luciferase inh | GPT2 inhibitor | HEK cytotox | NPR1 antag
Cc1ccc2nc(CO[C@H]3CN(Cc4cn(C)c5ccccc45)C[C@H]3F)[nH]c2c1 | 79µM* | i | 1%[88.5 µM] | 89µM* | ?
CNc1cc(C2CC(NC(=O)NCCc3ccccc3F)C2)nc(N)n1 (stereo not given) | -21% | i | -3% | -5% | 0%
COc1ccccc1Nc1ccnc(N2CCC(C(=O)NCCSC)CC2)n1 | 40µM* | . | i | ? | .
Cc1ccc(-n2nc(C)c([C@@H]3C=C[C@@H](NC(=O)c4cccs4)C3)c2C)cc1Cl | ? | 25µM* | 2%[88.5 µM] | ? | -24%[70.6 µM]
CN(C)c1cccc(-c2cc(-c3cn[nH]c3)c3cncn3c2)c1 | 14µM* | ? | i | ? | -12%[70.6 µM]
O=C(C1CC1)N1CCOc2ccc(CN3CCc4ccccc4C3)cc2C1 | -17% | i | i | 40µM* | ?
CCCNC(=O)c1cccc2c1CCN2C(=O)Nc1ccc(OC)cc1 | ? | 0.35µM* | 2% | ? | 5µM*
O=C(O)CCn1ncc2cc(OCC3CCN(C(=O)C4CCCC4)CC3)ccc21 | ? | ? | 2%[88.5 µM] | 3%[172 µM] | 1%[70.6 µM]
O=C(c1cccs1)N1Cc2[nH]cnc2C[C@H]1c1nc(-c2ccc3ccccc3c2)no1 | ? | 28µM* | -13%[88.5 µM] | -23%[172 µM] | -1%[70.6 µM]
O=C(Nc1ccc(F)cc1)c1ccc2c(c1)OCCN(C1CCC1)C2 | ? | 45µM* | 4%[88.5 µM] | ? | -18%[70.6 µM]
NC(=O)c1cccc(-c2ncc3c(n2)OCCN(c2ccccc2)C3=O)c1 | ? | 45µM* | 3%[88.5 µM] | ? | 1%[70.6 µM]
COc1ccccc1NC(=O)c1cc(-c2ccc(C(F)(F)F)cc2)nc2c1cnn2C | -22% | . | . | -9% | .
COc1cccc(C(=O)N2CCCC2C(=O)N2CCCC2c2nc3ccncc3[nH]2)c1 (stereo not given) | -14% | . | i | -4% | .
COc1cccc(NC(=O)[C@@H]2C[C@H](c3ccc(F)cc3)N(Cc3csc(C)n3)C2)c1 | ? | i | 4%[88.5 µM] | 63µM* | -9%[70.6 µM]
C[S+](=O)([O-])c1ccc(-c2nnc3ccc(C(=O)NC4CC4)cn23)cc1 | -14%[138 µM] | . | 1%[88.5 µM] | -9%[172 µM] | .
O=C1CCN(C[C@@H](O)COCc2ccccc2)c2ccc(F)cc2CN1Cc1ccccc1 | ? | . | . | 45µM* | .
O=C(c1cccc(Cl)c1)N1CCN(C(=O)c2nnn3c2COC(c2ccc(Cl)cc2)C3)CC1 (stereo not given) | ? | i | -11% | ? | -18%
CC(=O)NC(CO)C(=O)N1CCc2onc(-c3cccc4ccccc34)c2C1 (stereo not given) | -16% | i | i | -6% | 1%
Cc1cnc(CC2CCN(C(=O)NCC(C)C)CC2)n1Cc1ccc(F)cc1 | -14% | i | 3% | -18% | -1%
C[C@]12C=CC(=O)C=C1CC[C@@H]1C2=CC[C@]2(C)[C@@H](C(=O)CN3CCN(c4cc(N5CCCC5)nc(N5CCCC5)n4)CC3)CC[C@@H]12 | . | . | 0.71µM* | . | .
CC1(c2ccccc2)N(Cc2ccccc2C#N)C(=O)OC12CCN(C(=O)Cc1ccc(O)cc1)CC2 (stereo not given) | 11µM* | i | i | -23% | 1%
COc1cccc(-c2cn3cc(C(=O)NCc4ccc(Cl)cc4)nc3s2)c1 | ? | . | -3%[88.5 µM] | ? | .
NC(=O)C1Cc2ccccc2CN1C(=O)CCc1nc2ccccc2[nH]c1=O (stereo not given) | -1% | i | -8% | 1% | -2%
Cc1ccc(-c2cn3c(n2)CO[C@@H](CNCc2ccc(Cl)cc2)C3)cc1 | 45µM* | ? | 0%[88.5 µM] | 56µM* | ?
CNc1nccc(N2CCC(CC(=O)N(C)Cc3cn(C)nc3C)CC2)n1 | ? | i | i | ? | -5%
Cc1ccccc1-n1nc(C)c([C@H]2C=C[C@@H](OC(=O)NC(C)C)C2)c1C | 25µM* | i | -5%[88.5 µM] | ? | -13%[70.6 µM]
COc1ccccc1-c1cccc(CN2CCC(NC(=O)Cc3cccc(Cl)c3)CC2)c1 | 25µM* | . | ? | ? | .

Source: PubChem
